Only some compounds are listed: those with a hit (about 4.7% of all), similar ones and a draw of the others.
PABP polyA inh: PABP-poly(A) binding inhibition; P11940; PABP-poly(A) RNA binding, fluorescence polarization; inhibition, % at 35 µM; actives 1% (n = 290,000); AID 2014;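 note: calls also rest on retests at 20 µM and on dose response follow-up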
Efflux pump mplx: antifungal efflux pump inhibition, Nile Red retention. S. cerevisiae Candida pump triplex. inhibition, % at 10 µM. actives 0.44% (n = 330,000). AID 485275;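 active = plate passing quality check with inhibition over a set limit, or well fluorescence over plate mean plus 4 SD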;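 note: Nile Red retained in pooled yeast measured as flow cytometry median fluorescence; 0% = buffer negative control and 100% = Enniatin B positive control; higher means more Nile Red kept so more efflux inhibition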
PABP1 MLLE inh: blocks PAM2 peptide binding to the PABP1 MLLE domain | inhibition, % at 20 µM | P11940 | actives 0.36% (n = 360,000) | GST-MLLE / FITC-PAM2 fluorescence polarization; in the data active = inhibition above about 35%, passing the limit was not always enough;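 note: plate controls were DMSO wells with GST-MLLE for no effect and wells lacking GST-MLLE protein for full effect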
SUMO HTRF inh: blocks human SUMOylation mediated by UBC9; P63279; HTRF SUMOylation assay, SAE1/SAE2 + UBC9, in vitro; inhibition, % at 35 µM; actives 0.36% (n = 290,000); AID 2006; in the data active = inhibition above about 50%, passing the limit was not always enough; inconclusive = no clear call, values can overlap the other calls
ALR H2O2 inh: human ALR oxidase inhibition via reduced H2O2; purified ALR, DTT oxidation, H2O2 HRP-luminol luminescence; actives 3.8% (n = 290,000); inhibition, % (concentration not given with the values); P55789; AID 485317;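 active = mean replicate inhibition above about 79%, with every replicate also reaching it, limit read from the data; inconclusive = only one of the two criteria met; inactive = mean below limit and not every replicate reaching it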
Target sequence (P55789 whole entry, looked up): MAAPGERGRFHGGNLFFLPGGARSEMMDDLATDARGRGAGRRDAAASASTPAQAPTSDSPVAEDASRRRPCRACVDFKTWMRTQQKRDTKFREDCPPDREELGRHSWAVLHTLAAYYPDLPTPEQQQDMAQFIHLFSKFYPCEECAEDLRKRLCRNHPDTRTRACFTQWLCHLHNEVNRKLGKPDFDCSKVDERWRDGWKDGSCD
eIF4H inh: inhibitors of RNA binding by human eIF4H. Q15056. actives 0.94% (n = 290,000). eIF4H fluorescence polarization binding assay. AID 2012. inhibition, % at 35 µM;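 note: calls also rest on retests at 20 µM and on dose response follow-up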
* hit, by the source's call; ? = inconclusive; . = not tested or not shown. Unless noted, the rule behind the calls is not given here.

SMILES | PABP polyA inh | Efflux pump mplx | PABP1 MLLE inh | SUMO HTRF inh | ALR H2O2 inh | eIF4H inh
Cc1cccn2c(=O)c(C=O)c(Sc3ncccn3)nc12 | -1 | 0 | 21 | -1 | . | -2
N#C/C(=C\c1ccc(OCc2ccc(Cl)cc2)cc1)C(=O)Nc1cccc(C(=O)O)c1 | 8 | 0 | -1 | 54* | 1 | 84
C=CCN(CC=C)Cc1cc(=O)n2c(-c3ccccc3)csc2n1 | 4 | 0 | -38 | 26 | 9 | 14
Cc1ccc(OCC(=O)NCCNC(=O)COc2ccc(C)cc2)cc1 | -5 | 0 | -4 | 10 | -3 | -6
Cc1ccc(-c2nc(SCC(=O)NCCN3C(=O)CSC3=O)[nH]c2-c2ccc(C)cc2)cc1 | 2 | 0 | . | 6 | 88* | -10
Clc1cnc(N/N=C/c2cccs2)c(Cl)c1 | 0 | 0 | -32 | -4 | 86* | -10
COc1ccc(-n2c(SCC(=O)Nc3nccs3)nc3sc4c(c3c2=O)CCN(C)C4)cc1 | -14 | 0 | -7 | 7 | 99* | -6
Cc1ccc(-c2cc(C(=O)Nc3ccc(S(=O)(=O)Nc4nc(C)cc(C)n4)cc3)c3ccccc3n2)cc1 | -10 | -5 | 1 | -8 | -1 | -8
O=C(O)c1ccc2c(=O)n3c(nc2c1)/C(=C/c1cccc(Cl)c1Cl)CCCC3 | -3 | 0 | 4 | -11 | 97* | 1
CCCNC(=O)C1(C)CCCN(C(=O)c2cccc(C#N)c2)C1 (stereo not given) | . | . | 23 | . | . | .
COc1cc(/C=N/NC(=O)c2c(-c3ccccc3)noc2C)ccc1O | 5 | 0 | -8 | -1 | 99* | -8
Cc1cc(-c2nc3ccccc3[nH]2)ccc1N | 12 | 0 | 0 | 10 | 98* | -2
O=C(Nc1ccc2c(c1)nc1n2CCSC1)c1ccco1 | 2 | 0 | 12 | 21 | 99* | 72*
COc1ccc(C(=O)NNC(=S)NC(=O)c2cccc([N+](=O)[O-])c2)cc1 | . | 0 | 18 | . | 98* | .
CC(C)COC(=O)C(C#N)c1nc2ccccc2nc1N1CCN(Cc2ccccc2)CC1 (stereo not given) | 63* | 0 | 7 | -19 | -12 | 44*
O=C(O)c1ccc(CSc2n[nH]c(-c3ccco3)n2)cc1 | 79* | 0 | 23 | 47 | -35 | 77*
Nc1ccc2nc(-c3cc(Cl)c(N)c(Cl)c3)[nH]c2c1 | -6 | 0 | -18 | 1 | . | -7
CN1C=CC2=C(C#N)C(N)C(C#N)(C#N)[C@H](c3ccccc3)[C@H]2C1 (stereo not given in full) | 14 | 0 | 48* | 20 | 62 | ?
COc1ccc(/C=N\Nc2ccc([N+](=O)[O-])cc2[N+](=O)[O-])c(C(=O)O)c1OC | 4 | 0 | -96 | 5 | 98* | -9
CC(C)[C@H]1COCCS(=O)(=O)N1Cc1ccccc1-c1ccccc1 | . | 0 | -3 | . | . | .
CCn1c(O)c(C#N)c(C)cc1=O | 46 | 0 | 13 | 28 | -22 | 78*
CCn1c(=N)c(S(=O)(=O)c2ccc(Cl)cc2)cc2c(=O)n3ccccc3nc21 | 105* | 0 | . | 22 | . | 83*
CCOC(=O)c1nnc(-c2cccs2)nc1Oc1ccc(Cl)cc1 | 4 | 0 | 2 | 20 | 92* | -7
CCc1ccc(/C(C)=N\Nc2ccc([N+](=O)[O-])cc2)cc1 | -14 | 0 | -79 | -2 | 1 | -19
C=CC[C@H](CC(=O)N(CCO)Cc1ccccc1)C(=O)N[C@H](COC(=O)[C@@H](CC=C)Cc1ccc(F)cc1)Cc1ccccc1 | . | 0 | -1 | . | -6 | .
SMILES | PABP polyA inh | Efflux pump mplx | PABP1 MLLE inh | SUMO HTRF inh | ALR H2O2 inh | eIF4H inh
OCC1CCCN(Cc2ccc(-c3ccccc3)cc2)C1 (stereo not given) | -5 | 0 | 13 | 12 | 99* | -2
O=C(C[C@@H]1C/C=C\CC[C@H](Cc2ccc(F)cc2)C(=O)OC[C@@H](Cc2ccccc2)NC1=O)NCCO | . | 1 | 0 | . | -4 | .
Cc1cc(C)cc(NC(=O)[C@@H](NC(=O)c2ccco2)C(C)C)c1 | 2 | 0 | -1 | 7 | -7 | -18
CC(C)NC(=S)N/N=C1\CCCCc2ccccc21 | -7 | 0 | 2 | 1 | 6 | 6
N#CCCN1CCN(C(=S)c2ccc(-c3cccc(Cl)c3)o2)CC1 | 48 | 0 | 18 | -8 | -2 | 46
CC1(C(=O)NS(=O)(=O)c2ccc(Cl)cc2)CCN1C(=O)C1(c2ccc(Cl)cc2)CCC1 (stereo not given) | . | . | 5 | . | . | .
